Data: PubChem BioAssay (NCI)
The panel holds about 83,000 compounds, 20% with a hit somewhere; the sample as a whole holds those more often.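 Method: cells in 96-well plates; compound added at one concentration; 48 h incubation; percent growth measured; values under 10 scored active.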 Values without a mark were called inactive. Calls of active or inactive are those of the source.

What was measured:
Assay in all cases: NCI-60 one-dose screen, 48 h (100 = growth as untreated, 0 = no growth, -100 = all killed)
Settings in all cases: 10 µM unless noted
SK-MEL-2 melanoma = test system: SK-MEL-2 melanoma
EKVX NSCLC = test system: EKVX NSCLC
SN12C renal = test system: SN12C renal
UO-31 renal = test system: UO-31 renal
TK-10 renal = test system: TK-10 renal
ACHN renal = test system: ACHN renal
A498 renal = test system: A498 renal
MOLT-4 leukemia = test system: MOLT-4 leukemia
CAKI-1 renal = test system: CAKI-1 renal
CCRF-CEM leukemia = test system: CCRF-CEM leukemia

**Q.** What does the source list for Nc1ccc(-c2cc3c(Nc4ccc(OCc5cccc(F)c5)c(Cl)c4)ncnc3s2)cc1?
**A.** growth (SK-MEL-2 melanoma): 25.3%; growth (EKVX NSCLC): 21.5%; growth (SN12C renal): 48.4%; growth (UO-31 renal): 19.6%; growth (TK-10 renal): 32.5%; growth (ACHN renal): 29.6%; growth (A498 renal): 39.3%; growth (MOLT-4 leukemia): 30%

**Q.** What does the source list for O=C(Oc1ccc[nH]c1=O)c1cc([N+](=O)[O-])cc([N+](=O)[O-])c1?
**A.** growth (SK-MEL-2 melanoma): -11.5% (active); growth (EKVX NSCLC): 112%; growth (SN12C renal): 107%; growth (UO-31 renal): 96.7%; growth (TK-10 renal): 90.3%; growth (ACHN renal): 107%; growth (A498 renal): 108%; growth (MOLT-4 leukemia): 135%

**Q.** With N#C/C(=C\c1ccc2c(c1)OCO2)n1nnc2ccccc21 as the compound, how does the growth (SK-MEL-2 melanoma) read?
**A.** 21.6%

**Q.** And the growth (EKVX NSCLC)?
**A.** 23%

**Q.** And the growth (SN12C renal)?
**A.** 14.1%

**Q.** What about the growth (UO-31 renal) of the same compound?
**A.** 11.9%

**Q.** And the growth (TK-10 renal)?
**A.** 28.3%

**Q.** And the growth (CAKI-1 renal)?
**A.** 17.7%

**Q.** And the growth (CCRF-CEM leukemia)?
**A.** 18.3%

**Q.** What about the growth (MOLT-4 leukemia) of the same compound?
**A.** 16.4%

**Q.** Cc1c2c(cn1Cc1ccccc1)CCc1cn(C)nc1-2 was tested. Which growth (SK-MEL-2 melanoma) did it give?
**A.** 114%

**Q.** And the growth (EKVX NSCLC)?
**A.** 73.2%

**Q.** What about the growth (SN12C renal) of the same compound?
**A.** 87%

**Q.** And the growth (UO-31 renal)?
**A.** 68.6%

**Q.** What about the growth (TK-10 renal) of the same compound?
**A.** 107%

**Q.** What about the growth (CAKI-1 renal) of the same compound?
**A.** 58.8%

**Q.** And the growth (A498 renal)?
**A.** 97.5%

**Q.** And the growth (CCRF-CEM leukemia)?
**A.** 74.4%

**Q.** And the growth (MOLT-4 leukemia)?
**A.** 69.7%

**Q.** What does the source list for NS(=O)(=O)Oc1ccc(NC(=O)C23CC4CC(CC(C4)C2)C3)cc1Cl?
**A.** growth (SK-MEL-2 melanoma): 99.9%; growth (EKVX NSCLC): 93%; growth (SN12C renal): 90.6%; growth (UO-31 renal): 63.4%; growth (TK-10 renal): 100%; growth (CAKI-1 renal): 89%; growth (CCRF-CEM leukemia): 73.6%; growth (MOLT-4 leukemia): 82.3%

**Q.** O=C(NCCOCCOCCOCCNC(=O)c1cc2c(o1)C(=O)c1ccccc1C2=O)NC12CC3CC(CC(C3)C1)C2 was tested. Which growth (SK-MEL-2 melanoma) did it give?
**A.** -17.9% (active)

**Q.** What about the growth (EKVX NSCLC) of the same compound?
**A.** -4.03% (active)

**Q.** What about the growth (SN12C renal) of the same compound?
**A.** -68.2% (active)

**Q.** What about the growth (UO-31 renal) of the same compound?
**A.** -59% (active)

**Q.** What about the growth (TK-10 renal) of the same compound?
**A.** -3.88% (active)

**Q.** What about the growth (CAKI-1 renal) of the same compound?
**A.** -5.41% (active)

**Q.** And the growth (CCRF-CEM leukemia)?
**A.** 18.8%

**Q.** Which results are given for OCCCCc1nccc2c1[nH]c1ccccc12?
**A.** growth (SK-MEL-2 melanoma): 121%; growth (EKVX NSCLC): 94.8%; growth (SN12C renal): 103%; growth (UO-31 renal): 95.1%; growth (TK-10 renal): 67.9%; growth (ACHN renal): 98.7%; growth (A498 renal): 112%; growth (MOLT-4 leukemia): 119%

**Q.** How did the growth (SK-MEL-2 melanoma) turn out when O=C(Nc1ccccc1)c1sc(-c2cccc(C(F)(F)F)c2)cc1O was run?
**A.** 33.4%

**Q.** And the growth (EKVX NSCLC)?
**A.** 81.5%

**Q.** What about the growth (SN12C renal) of the same compound?
**A.** 83.7%

**Q.** What about the growth (UO-31 renal) of the same compound?
**A.** 77.6%

**Q.** What about the growth (TK-10 renal) of the same compound?
**A.** 96.5%

**Q.** What about the growth (CAKI-1 renal) of the same compound?
**A.** 74.6%

**Q.** And the growth (A498 renal)?
**A.** 51.2%

**Q.** What about the growth (CCRF-CEM leukemia) of the same compound?
**A.** 87.4%

**Q.** What about the growth (MOLT-4 leukemia) of the same compound?
**A.** 87.7%

**Q.** For COc1ccc(N=c2nc3sc4cc(Cl)ccc4n3c(N)c2C#N)cc1, which growth (SK-MEL-2 melanoma) is on record?
**A.** 58.6%

**Q.** And the growth (EKVX NSCLC)?
**A.** 70.8%

**Q.** And the growth (SN12C renal)?
**A.** 98.4%

**Q.** And the growth (UO-31 renal)?
**A.** 64.1%

**Q.** What about the growth (TK-10 renal) of the same compound?
**A.** 118%

**Q.** What about the growth (CAKI-1 renal) of the same compound?
**A.** 69.2%

**Q.** And the growth (A498 renal)?
**A.** 100%

**Q.** And the growth (CCRF-CEM leukemia)?
**A.** 89.2%

**Q.** And the growth (MOLT-4 leukemia)?
**A.** 37.7%

**Q.** Which results are given for O=C(O)c1ccc(CO)o1?
**A.** growth (SK-MEL-2 melanoma): 92.3%; growth (EKVX NSCLC): 105%; growth (SN12C renal): 104%; growth (UO-31 renal): 97.7%; growth (TK-10 renal): 103%; growth (CAKI-1 renal): 102%; growth (A498 renal): 114%; growth (CCRF-CEM leukemia): 106%; growth (MOLT-4 leukemia): 100%

**Q.** Which growth (SK-MEL-2 melanoma) does the source give for O=[N+]([O-])c1ccc(-c2cc3c(Nc4ccc(Cl)c(C(F)(F)F)c4)ncnc3s2)cc1 here?
**A.** -4.98% (active)

**Q.** And the growth (EKVX NSCLC)?
**A.** 7.59% (active)

**Q.** What about the growth (SN12C renal) of the same compound?
**A.** 2.43% (active)

**Q.** And the growth (UO-31 renal)?
**A.** -3.64% (active)

**Q.** And the growth (TK-10 renal)?
**A.** 9.44% (active)

**Q.** And the growth (ACHN renal)?
**A.** 4.57% (active)

**Q.** And the growth (A498 renal)?
**A.** -13% (active)

**Q.** What about the growth (CCRF-CEM leukemia) of the same compound?
**A.** 17.5%

**Q.** And the growth (MOLT-4 leukemia)?
**A.** 9.22% (active)

**Q.** What does the source list for CN1CCC(=C2c3ccccc3C=Cc3ccccc32)CC1?
**A.** growth (SK-MEL-2 melanoma): 105%; growth (EKVX NSCLC): 91.9%; growth (SN12C renal): 79.1%; growth (UO-31 renal): 67%; growth (TK-10 renal): 112%; growth (CAKI-1 renal): 95.5%; growth (A498 renal): 99.2%; growth (CCRF-CEM leukemia): 53.1%; growth (MOLT-4 leukemia): 72.6%

**Q.** Which results are given for CCN(CC)CCOC(=O)N1c2ccccc2Sc2ccccc21?
**A.** growth (SK-MEL-2 melanoma): 97.9%; growth (EKVX NSCLC): 106%; growth (SN12C renal): 101%; growth (UO-31 renal): 87.9%; growth (TK-10 renal): 88.2%; growth (A498 renal): 97.1%; growth (CCRF-CEM leukemia): 69.1%

**Q.** Which growth (SK-MEL-2 melanoma) does the source give for CCC(C)NCc1ccccc1 (stereo not given) here?
**A.** 92.6%

**Q.** And the growth (EKVX NSCLC)?
**A.** 103%

**Q.** What about the growth (SN12C renal) of the same compound?
**A.** 100%

**Q.** What about the growth (UO-31 renal) of the same compound?
**A.** 88%

**Q.** What about the growth (TK-10 renal) of the same compound?
**A.** 96.9%

**Q.** And the growth (A498 renal)?
**A.** 88.8%

**Q.** What about the growth (CCRF-CEM leukemia) of the same compound?
**A.** 83.4%

**Q.** And the growth (MOLT-4 leukemia)?
**A.** 93.5%

**Q.** With CCCCCCCC/C=C/CCCCCCCC1=NCC[N+]1(CCO)CCO as the compound, how does the growth (SK-MEL-2 melanoma) read?
**A.** 102%

**Q.** And the growth (EKVX NSCLC)?
**A.** 76.4%

**Q.** What about the growth (SN12C renal) of the same compound?
**A.** 76%

**Q.** And the growth (UO-31 renal)?
**A.** 65.4%

**Q.** What about the growth (TK-10 renal) of the same compound?
**A.** 41.2%

**Q.** What about the growth (CAKI-1 renal) of the same compound?
**A.** 52.5%

**Q.** And the growth (A498 renal)?
**A.** 73.4%

**Q.** What about the growth (CCRF-CEM leukemia) of the same compound?
**A.** 31.4%

**Q.** And the growth (MOLT-4 leukemia)?
**A.** 41.7%
